Screening results as filed in PubChem.
Shown are actives, neighbours in structure and some others; about 0.81% of the full set was active somewhere.
NR5A2 inv ag: inverse agonists of human LRH-1 (NR5A2) | O00482 | HEK293T StAR-luciferase reporter, LRH-1 transfected, 24 h | inhibition, % at 3.6 µM | 0.13% of 360,000 active | AID 602396;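 active = inhibition above the mean inhibition of all tested compounds plus 3 SD, cut at about 73% in these data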
NR2F2 inh: blocks human COUP-TFII nuclear receptor; HEK293T NGFI-A luciferase reporter, luminescence; inhibition, % at 8.6 µM; 0.7% of 370,000 active; P24468;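 active = inhibition above a per-plate cutoff, mean inhibition of test wells between control levels plus 3 SD, cut at about 38% in these data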;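 also: cells cotransfected with COUP-TFII expression vector driving the NGFI-A reporter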
SRC1 inh: inhibits human SRC1 coactivator | Q15788 | HEK293 GAL4-SRC1 luciferase reporter, luminescence | inhibition, % at 3.6 µM | 0.12% of 360,000 active;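 active = inhibition above the campaign mean plus 3 SD, with each screening campaign given its own cutoff, cut at about 60% in these data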
NCOA2 inhibitor: inhibits human steroid receptor coactivator 2; 0.17% of 370,000 active; Q15596; inhibition, % at 9 µM; HEK293 GAL4-SRC2 luciferase reporter, luminescence;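 active = inhibition above the mean inhibition of all tested compounds plus 3 SD, set per campaign, cut at about 52% in these data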
Target sequence (Q15596 whole entry, looked up, the tested form may be a part): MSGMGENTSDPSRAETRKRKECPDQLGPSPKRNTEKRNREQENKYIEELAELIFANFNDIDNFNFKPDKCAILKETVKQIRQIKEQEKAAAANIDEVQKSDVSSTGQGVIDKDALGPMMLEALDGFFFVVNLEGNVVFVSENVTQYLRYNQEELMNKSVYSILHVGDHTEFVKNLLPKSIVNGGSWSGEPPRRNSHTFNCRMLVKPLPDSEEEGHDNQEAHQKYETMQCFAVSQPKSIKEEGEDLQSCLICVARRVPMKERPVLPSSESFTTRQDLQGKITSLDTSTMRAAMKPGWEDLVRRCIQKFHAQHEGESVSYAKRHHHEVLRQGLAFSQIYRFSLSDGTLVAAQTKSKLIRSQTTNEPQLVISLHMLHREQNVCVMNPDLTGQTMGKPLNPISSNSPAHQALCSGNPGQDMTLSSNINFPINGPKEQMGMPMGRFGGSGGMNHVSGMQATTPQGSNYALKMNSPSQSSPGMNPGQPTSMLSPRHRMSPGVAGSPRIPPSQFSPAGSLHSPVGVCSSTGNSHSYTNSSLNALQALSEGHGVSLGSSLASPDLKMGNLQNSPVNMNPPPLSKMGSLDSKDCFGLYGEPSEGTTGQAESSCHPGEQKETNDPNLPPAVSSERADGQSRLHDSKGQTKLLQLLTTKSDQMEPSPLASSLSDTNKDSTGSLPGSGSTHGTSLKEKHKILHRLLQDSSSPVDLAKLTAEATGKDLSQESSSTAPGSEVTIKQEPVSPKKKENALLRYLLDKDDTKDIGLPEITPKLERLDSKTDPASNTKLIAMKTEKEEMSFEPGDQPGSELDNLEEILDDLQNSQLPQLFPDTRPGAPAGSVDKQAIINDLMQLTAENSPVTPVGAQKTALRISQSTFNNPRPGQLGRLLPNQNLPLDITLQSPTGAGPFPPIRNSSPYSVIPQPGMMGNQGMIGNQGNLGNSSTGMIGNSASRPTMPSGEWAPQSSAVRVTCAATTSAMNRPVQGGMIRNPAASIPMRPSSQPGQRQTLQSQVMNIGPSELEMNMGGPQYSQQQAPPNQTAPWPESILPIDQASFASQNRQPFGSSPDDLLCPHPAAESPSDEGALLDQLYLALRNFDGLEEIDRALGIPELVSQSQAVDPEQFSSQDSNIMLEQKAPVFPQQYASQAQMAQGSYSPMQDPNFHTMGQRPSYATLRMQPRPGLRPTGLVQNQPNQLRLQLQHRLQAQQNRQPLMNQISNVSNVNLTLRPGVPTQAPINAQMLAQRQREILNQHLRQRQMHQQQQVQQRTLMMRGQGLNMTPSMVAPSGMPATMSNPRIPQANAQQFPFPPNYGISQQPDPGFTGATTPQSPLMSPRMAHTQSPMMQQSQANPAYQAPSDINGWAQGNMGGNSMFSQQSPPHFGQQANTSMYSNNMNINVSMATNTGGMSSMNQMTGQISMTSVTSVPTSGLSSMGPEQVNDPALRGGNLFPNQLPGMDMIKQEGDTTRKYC
SRC3 inh: inhibits human SRC3 coactivator. Q9Y6Q9. inhibition, % at 3.6 µM. 0.17% of 360,000 active. HEK293 GAL4-SRC3 luciferase reporter, luminescence;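 active = inhibition above a per-campaign cutoff, the mean of all compounds plus 3 SD, cut at about 60% in these data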;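 also: higher means less SRC3-driven luciferase light from the GAL4 reporter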
Numbers stand for hits; i = inactive; nt = no result given.

SMILES | NR5A2 inv ag | NR2F2 inh | SRC1 inh | NCOA2 inhibitor | SRC3 inh
COc1ccccc1CNC(=O)C(C)Oc1ccccc1 (centres undefined) | i | i | i | i | i
COc1ccc(-c2nc(C)c(C(C)=O)n2O)cc1 | i | i | i | i | i
COc1ccc2c(c1)-c1c(ssc1=S)C(C)(C)N2C(=O)CSC1=NCCS1 | i | 52 | i | i | i
CCOc1ncccc1C(=O)OCc1ccc(C(=O)OC)o1 | i | i | i | i | i
Cc1cc([N+](=O)[O-])nn1CCCC(=O)Nc1ccc(Cl)cc1Cl | i | i | 62 | i | i
Cc1ccc(-c2nc(-c3ccccn3)no2)cc1Cl | i | i | i | i | i
COCCn1c(C)cc(C(=O)COc2ccc(C)nc2[N+](=O)[O-])c1C | i | i | i | 54 | i
CC(C)[C@H](NC(=O)c1ccccc1Cl)C(=O)OCC(=O)NC(=O)NCc1ccco1 | i | i | i | i | i
Cc1ccc(NC(=O)CCN2CCN(CCO)CC2)cc1 | i | i | i | i | i
COc1cccc(/C=N/NC(=O)c2c(C)nc3ccc(Br)cn23)c1O | 99 | nt | 78 | nt | 79
CSc1nnc(COc2ccc(C)cc2)n1N | i | i | i | i | i
Cn1nc(CC(=O)N2CCN(c3ccccc3)CC2)c2ccccc2c1=O | i | i | i | i | i
C=CCNc1nc2c(c(=O)n(C)c(=O)n2C)n1CC | i | i | i | i | i
Cc1cc(-c2ccccc2)n2ncc(-c3ccccc3)c2n1 | i | i | i | i | i
Cc1ccc(NC(=O)CCN2CCCCC2)cc1 | i | i | i | 59 | i
O=c1[nH]c(=O)n([C@H]2C[C@H](O)[C@@H](CO)O2)cc1C(F)(F)F | i | i | 77 | i | 65
COc1ccc(Nc2ncnc3ccc(Br)cc23)cc1OC | i | nt | 61 | nt | i
Cc1ccc(-c2csc3ncnc(-n4nnc5ccccc54)c23)cc1C | i | i | i | i | i
Cc1cccc(/C=C(\c2nc3ccccc3[nH]2)S(=O)(=O)c2ccccc2)c1 | i | i | i | 64 | i
CC(=O)N(Cc1ccc(F)cc1)C1=C(NCc2ccccc2)C(=O)c2ccccc2C1=O | i | nt | i | nt | 63
COc1ccc(CNc2ncc(-c3ccc(F)cc3)n2C)c2ccccc12 | i | i | i | 82 | i
C(=N\Nc1nc2ccccc2[nH]1)/c1cccc2cccnc12 | i | i | i | i | 62
CCOc1ccc(C(=O)C(CCC(CN(C)C)C(=O)c2ccc(OCC)cc2)CN(C)C)cc1 (centres undefined) | 88 | i | i | i | i
CC(=O)n1cc(N(C(=O)CCl)c2ccc(C)cc2)c2ccccc21 | i | i | i | 61 | i
CCN(CC)c1ccc(/C=N/NC(=O)c2nnn(-c3nonc3N)c2C(C)C)c(O)c1 | i | i | i | i | 77
SMILES | NR5A2 inv ag | NR2F2 inh | SRC1 inh | NCOA2 inhibitor | SRC3 inh
COc1ccc(C[C@@H]2OC3(C=CC(=O)C=C3)O[C@H]2Cc2ccc(OC)cc2)cc1 | i | nt | i | nt | i
c1ccc(-c2noc(-c3ccccc3-c3ccccc3)n2)cc1 | i | i | i | i | i
O=C1/C(=C/c2cccnc2)CCC/C1=C\c1cccnc1 | nt | 91 | nt | 74 | nt
COc1ccc(NC(=O)[C@@H]2CCCN2S(=O)(=O)c2cccc3cccnc23)cc1 | i | i | i | i | i
COc1cc(NS(C)(=O)=O)ccc1Nc1c2ccccc2nc2ccccc12 | i | i | 62 | i | 64
C=CCN1C(=O)[C@H](CC(=O)NCc2ccc(OC)c(OC)c2)[C@@]2(C(=O)OCC)CCCC=C12 | nt | i | nt | i | nt
N#Cc1c(N)n(C2OC(CO)C(O)C2O)c2ncnc(N)c12 (centres undefined) | 95 | i | 83 | 55 | 85
Cc1nc2ccc(NC(=O)c3ccc(Br)o3)cc2s1 | i | i | i | i | i
CC(C)Nc1ccc(Nc2ccnc3cc4ccccc4cc23)cc1 | i | i | i | i | i
OCC1OC(n2cnc3c(NCc4ccco4)ncnc32)C(O)C1O (centres undefined) | i | i | i | i | 63
O=C(C[n+]1ccc(C(=O)NCc2ccccc2)cc1)c1ccc2c(c1)OCCO2 | i | i | i | i | i
Cc1cc(C)nc(-n2nc(C)cc2Nc2ccccc2)n1 | 75 | i | i | i | i
COc1ccc2c(c1)-c1c(ssc1=S)C(C)(C)N2 | i | i | i | i | 66
O=C(/C=C/c1ccc(F)cc1)Nc1cc(S(=O)(=O)N2CCOCC2)ccc1N1CCCC1 | i | i | i | i | i
Nc1ncc([N+](=O)[O-])c(N2CCCCCC2)n1 | i | i | 65 | i | i
O=[N+]([O-])c1ccc(O)c(/C=N/Nc2ccc(Cl)nn2)c1 | i | i | 68 | i | 82
NC(COCc1ccccc1)c1csc(Nc2ncccn2)n1 (centres undefined) | i | i | i | i | i
COc1ccc(C(=O)NCC(=O)OCc2ccc(F)cc2Cl)cc1OC | i | i | i | i | i
CCN(CC)c1ccc(/C=N/NC(=O)c2cccc(S(=O)(=O)Nc3ccccc3OC)c2)c(O)c1 | i | i | 73 | i | 81
COc1ccc(CCNC(=O)COC(=O)COc2c(C)cc(C)cc2C)cc1OC | i | i | i | i | i
COc1ccccc1/C=C/C(=O)OCC(=O)N1CCCCC1 | i | i | i | i | i
O=C(Nc1ccc(S(=O)(=O)N2CCCC2)cc1)c1cccs1 | i | i | i | i | i
O=[N+]([O-])c1cccnc1Sc1ccc(Cl)cc1 | i | i | i | i | i
COc1ccc(-c2csc(NC(=O)Nc3ccccc3)n2)cc1 | i | i | i | i | i
N=c1c2c(n(Cc3ccc(F)cc3)c3c1CCC3)CCC2 | 74 | i | i | i | i
SMILES | NR5A2 inv ag | NR2F2 inh | SRC1 inh | NCOA2 inhibitor | SRC3 inh
CN(Cc1cnc2nc(N)nc(N)c2n1)c1ccc(C(=O)NC(CCC(=O)O)C(=O)O)c2ccccc12 (centres undefined) | i | i | 73 | i | 64
CN(C)c1ccc(/C=N/NC(=O)c2ccccn2)cc1 | i | i | i | i | i
O=C(/C=C/c1cn(-c2ccccc2)nc1-c1cccnc1)c1ccco1 | i | i | i | 64 | i
COc1ccc(C(=O)N/N=C/c2cc(Br)ccc2O)cc1OC | i | i | i | i | 64
COc1ccc(-n2sc3c(c2=S)-c2cc(OC)ccc2NC3(C)C)cc1 | i | i | i | i | i
COc1ccc(OC)c(CCNC(=O)C(C)n2nc(C)c3c(C)n(-c4ccccc4)nc3c2=O)c1 (centres undefined) | i | i | i | i | i
